In PubChem BioAssay AID529 (NMMLSC, 2006):
The whole screen tested about 24,000 compounds, of which about 50 (0.2%) were called active. About 9% were inconclusive and are not listed.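 How the source made its calls: active means inhibition above 50%; inconclusive means compound itself fluorescent, judged against control cell fluorescence; inactive means the rest.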 What follows is part of a selection rich in actives, with near analogues and random picks from the rest.

Target: Integrin alpha-4 (Homo sapiens) (UniProt P13612)
Sequence (P13612 whole entry, looked up): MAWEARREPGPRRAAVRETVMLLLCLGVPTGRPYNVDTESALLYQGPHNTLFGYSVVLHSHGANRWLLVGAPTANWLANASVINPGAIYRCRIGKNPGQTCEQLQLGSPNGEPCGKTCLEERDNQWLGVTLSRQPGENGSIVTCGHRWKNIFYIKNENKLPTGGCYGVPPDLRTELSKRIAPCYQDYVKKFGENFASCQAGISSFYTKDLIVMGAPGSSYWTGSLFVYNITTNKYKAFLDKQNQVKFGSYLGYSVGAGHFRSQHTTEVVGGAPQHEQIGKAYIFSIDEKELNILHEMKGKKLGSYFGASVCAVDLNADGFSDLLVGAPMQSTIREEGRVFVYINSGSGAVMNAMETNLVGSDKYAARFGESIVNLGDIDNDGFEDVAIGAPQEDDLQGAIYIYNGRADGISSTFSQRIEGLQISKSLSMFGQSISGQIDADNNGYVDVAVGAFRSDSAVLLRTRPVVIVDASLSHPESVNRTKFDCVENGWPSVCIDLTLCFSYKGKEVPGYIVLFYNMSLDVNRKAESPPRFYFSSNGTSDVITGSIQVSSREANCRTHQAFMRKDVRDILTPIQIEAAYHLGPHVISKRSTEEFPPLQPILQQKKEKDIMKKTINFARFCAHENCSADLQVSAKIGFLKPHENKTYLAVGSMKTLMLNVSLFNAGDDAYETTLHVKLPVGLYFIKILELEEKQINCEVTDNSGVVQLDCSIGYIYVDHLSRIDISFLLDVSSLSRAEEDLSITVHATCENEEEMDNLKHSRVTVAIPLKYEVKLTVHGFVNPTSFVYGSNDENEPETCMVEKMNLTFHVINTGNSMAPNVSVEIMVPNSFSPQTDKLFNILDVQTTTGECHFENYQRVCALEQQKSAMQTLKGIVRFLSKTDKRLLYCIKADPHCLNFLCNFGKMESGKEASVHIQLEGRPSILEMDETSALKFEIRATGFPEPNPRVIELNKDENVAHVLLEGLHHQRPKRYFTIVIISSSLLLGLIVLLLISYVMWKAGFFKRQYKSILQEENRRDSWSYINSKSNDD
Assay: inhibitors of LDV-FITC binding to Mn2+-activated VLA-4, primary screen, Jurkat cells (AID 529);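 further: 0% = Mn2+ stimulated cells lacking compound and 100% = ligand binding without Mn2+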
Conditions: LDV-FITC binding with Mn2+, flow cytometry, stronger effect = higher value, 100% = Mn2+-driven binding gain fully reversed, screened at 10 µM (by protocol)

inhibition, inactive:
Cc1cc(NC(=O)CSCc2nc(-c3cccc(Cl)c3)oc2C)no1 5%
COc1ccc(NC(=O)C2CCCN(S(=O)(=O)c3cccc4cccnc34)C2)cc1 (configuration not stated) 0%
Cc1onc(-c2ccccc2Cl)c1C(=O)NCCn1ccc2ccccc21 -7%
O=C(CSc1nc2ncccc2[nH]1)Nc1ccc2c(c1)OCCO2 -23%
CC(=O)NC(C)c1nc2ccccc2n1Cc1ccccc1F (configuration not stated) 1%
CCOC(=O)c1cccc(NC(=O)CCc2c(C)nc3ncnn3c2C)c1 10%
CCC(C)(C(=O)NC1CCCC1)N(C(=O)CNC(C)=O)c1ccc(C)cc1 (configuration not stated) -12%
O=C(NCCCN1CCN(Cc2ccccc2)CC1)C1CCN(S(=O)(=O)N2CCCC2)CC1 -27%
Cc1cc(C)c2c(n1)nn1c(N3CCOCC3)cc(C)nc21 -14%
CC1(C)CC(O)C(CCC(O)c2ccccc2)C(C)(C)N1 (configuration not stated) -6%
Cc1ccc(NC(=O)CSc2nnc(-c3cnccn3)n2Cc2ccco2)cc1C -19.5%
Cn1c(=O)cc(OCCCC(=O)N2CCN(Cc3ccc4c(c3)OCO4)CC2)c2ccccc21 7%
Cc1ccc(C2CC(=O)NC(SCC(=O)OCc3ccccc3)=C2C#N)o1 (configuration not stated) -24%
CCN(CC)S(=O)(=O)c1ccc2[nH]cc(C(=O)NCCc3ccccc3)c(=O)c2c1 2%
O=C(C1CCN(S(=O)(=O)c2cccs2)CC1)N1CCCCCC1 -3%
c1ccc(CCn2nnnc2CN2CCN(C3CCCC3)CC2)cc1 -4.5%
CCOC(=O)C1(c2ccccc2)NC(c2ccc(N(C)C)cc2)C2C(=O)N(C)C(=O)C21 (configuration not stated) -13%
Cc1ccc(NC(=O)CN(C)S(=O)(=O)c2cnc[nH]2)cc1C 1%
CCOc1ccccc1NC(=O)c1cc(S(=O)(=O)N2CCC3(CC2)OCCO3)ccc1F 8%
CCOc1c(OC)cc(C2C(C#N)=C(N)Oc3n[nH]c(-c4ccncc4)c32)cc1OC (configuration not stated) -15%
CCOC(=O)N1CCN(C(=O)c2cnc3n(c2=O)CCS3)CC1 -8%
CCOC(=O)C1CCN(C(=O)CSc2cc(=O)n(C)c3ccccc23)CC1 -2%
CCOc1ccc(N(CC(=O)OC)S(=O)(=O)c2c(C)noc2C)cc1 13%
CCOC(=O)CN1CC23C=CC(O2)C(C(=O)Nc2ccc(F)cc2)C3C1=O (configuration not stated) -44.5%
COc1ccccc1CNC(=O)CCCn1c(=O)c2ccccc2n(CC(=O)NC2CCCC2)c1=O -2%
O=C(Cn1nc(Cc2cccnc2)c2ccccc2c1=O)NCC1CCCO1 (configuration not stated) -1%
O=C(Nc1nc2ccc(S(=O)(=O)N3CCCC3)cc2s1)C1CCCO1 (configuration not stated) -33.5%
CCCCN=C(N)/C(C(=O)OCC)=C(\O)c1ccc(OC)cc1 9%
O=C1OC(NC(=O)c2ccccc2)C(N2CCOCC2)=C1Cl (configuration not stated) 6%
CC(C)(C)c1ccc(C(=O)NCCC(=O)NCc2ccco2)cc1 -4%
O=C(O)C1CCN(S(=O)(=O)N2CCOCC2)CC1 0%
COC(=O)c1ccc2c(=O)n(CC3CCCO3)c(=S)[nH]c2c1 (configuration not stated) -11%
Cc1ccc(-n2nc3c(c2NC(=O)c2ccc4c(c2)OCO4)CSC3)c(C)c1 13%
O=S(=O)(Nc1ccccn1)c1ccc(Oc2ccccc2)cc1 -1.3%
CCn1c(=O)cc(SCC(=O)NCc2ccc3c(c2)OCO3)c2ccccc21 5%
CCN(CC)C(=O)N1CCN(C(=O)c2ccc(C)cn2)CC1 -8%
Cc1ccc(C)c(N2CCN(C(=O)CCc3nc4ccccc4[nH]3)CC2)c1 -5%
CCOCCCN1C(=O)CN(C2CCCCC2)C(=O)C1c1ccc(OCC)c(OC)c1 (configuration not stated) 7%
CCCCC(CC)C(=O)Nc1ccc(Cl)cn1 (configuration not stated) -17.5%
O=C(NCc1ccco1)c1cccn2c(=O)c3cc(Br)ccc3nc12 -34%
CCOC(=O)c1[nH]c2c(c1C)C(=O)CC(c1ccc(N(C)C)cc1)C2 (configuration not stated) -3%
O=C(CC(NS(=O)(=O)c1ccc(Cl)cc1)c1ccco1)NC1CCCC1 (configuration not stated) 1%
